Fold change, cell count and z-score data for 20 compounds are collected here from PubChem BioAssay.

“And” between values parts separate entries of the source, which are not always exact repeats. Equal values may be shown once. The source made the active and inactive calls.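 Rule for the calls, unless noted: active = compounds whose cell count with miR-34 switched on is under 0.7 times the count with it off; inactive = the rest.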

The nature of assay [1]: sensitizers of A549 cells to miR-34 induction, primary screen, imaging, A549 dox-inducible miR-34, nuclei and caspase counts (AID 1347080). The note with it: A549 miR-34 inducible, Hoechst nuclei count, 48 h.
A short description of assay [2]: survival rescue of mitochondrial mutant cells in low glucose, primary screen, MELAS cybrids, Rieske KO mouse fibroblasts, CellTiter-Glo (AID 1508586;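 active = mean z-score across replicates of 1.96 or higher in either the MELAS or the Rieske mutant cell line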;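 note: z relative to plate mean and SD of compound and empty wells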). (In general: In ATP-based viability assays light output follows the ATP content of the culture.)
Where [3] appears, read: stronger effect = lower value, cell number ratio, induced over uninduced.
The mark [4] stands for this setting: measured here: relative caspase fold change +Dox/-Dox.
The mark [5] stands for this setting: measured here: total cells with miR-34 induction, stronger effect = lower value.
Setting [6] is: measured here: total cells without miR-34 induction.
The mark [7] stands for this setting: MELAS cybrid survival, CellTiter-Glo 48 h, stronger effect = higher value.
The mark [8] stands for this setting: Rieske KO mouse fibroblast survival, CellTiter-Glo 72 h.
Note: test concentration not given here.

Take `CNC(=O)c1ccccc1Sc1ccc2c(C=Cc3ccccn3)n[nH]c2c1`: the fold change was 0.918 (inactive) in assay [1] (setting [3]) and 0.851 in assay [1] (setting [4]). Moreover, the cell count in assay [1] (setting [5]) amounted to 2240; in assay [1] (setting [6]), 2440. Also, the z-score in assay [2] (setting [7]) is 1.15 (inactive); in assay [2] (setting [8]) it was -0.442.
`CNC(=O)C(c1ccccc1)N1CCc2cc(OC)c(OC)cc2C1CCc1ccc(C(F)(F)F)cc1` (stereo not given): the figures for the fold change in assay [1] (setting [3]) and in assay [1] (setting [4]) were 1.06 (inactive) and 0.482, respectively. The cell count worked out at 6530 in assay [1] (setting [5]) and 6180 in assay [1] (setting [6]). Further, the z-score is -0.149 (inactive) in assay [2] (setting [7]) and 0.101 in assay [2] (setting [8]).
In the case of `COc1c(C)c(C(=O)c2ccc(N)c(C(=O)O)c2)n2ccccc12`, the fold change in assay [1] (setting [3]) is 0.908 (inactive); in assay [1] (setting [4]), 0.344. Also, the cell count turned out to be 7600 in assay [1] (setting [5]) and 8370 in assay [1] (setting [6]). Also, the z-score in assay [2] (setting [7]) is 0.355 (inactive); in assay [2] (setting [8]), -2.17.
Take `CC(CN1CC(=O)NC(=O)C1)N1CC(=O)NC(=O)C1` (stereo not given): the fold change in assay [1] (setting [3]) is 0.969 (inactive); in assay [1] (setting [4]), 1.09. Further, the cell count stood at 5760 in assay [1] (setting [5]) and 5950 in assay [1] (setting [6]). The z-score in assay [2] (setting [7]) was -0.442 (inactive); in assay [2] (setting [8]) it was 0.325.
Consider `C#CCC(c1nc2cc(Cl)ccc2c(=O)n1Nc1ccccc1)N(CCCN)C(=O)c1cccc(Cl)c1F` (stereo not given), for which the fold change in assay [1] (setting [3]) was 0.689 (active); in assay [1] (setting [4]), 0.42. Moreover, the cell count in assay [1] (setting [5]) came to 882; in assay [1] (setting [6]), 1280. The results for the z-score in assay [2] (setting [7]) and in assay [2] (setting [8]) were 1.61 (inactive) and 0.152, respectively.
As for `CC1C[C@H]2[C@@H]3CCC4=CC(=O)C=C[C@]4(C)[C@]3(F)C(O)C[C@]2(C)[C@]1(O)C(=O)CO` (stereo not given in full), the fold change in assay [1] (setting [3]) is 0.886 (inactive) and 0.91 (inactive); in assay [1] (setting [4]), 0.577 and 0.802. In addition, the cell count in assay [1] (setting [5]) is 5440 and 5070; in assay [1] (setting [6]) it was 6140 and 5570. The z-score in assay [2] (setting [7]) is -0.338 (inactive) and -0.534 (inactive); in assay [2] (setting [8]), 0.031 and -0.0341.
For the compound `CNc1nc(Nc2cnn(C3CCN(C4COC4)CC3F)c2Cl)ncc1C(F)(F)F` (stereo not given), the fold change in assay [1] (setting [3]) is 0.967 (inactive); in assay [1] (setting [4]) it was 0.45. In addition, the values for the cell count in assay [1] (setting [5]) and in assay [1] (setting [6]) were 8480 and 8760, respectively. Further, the z-score is -0.354 (inactive) in assay [2] (setting [7]) and 0.843 in assay [2] (setting [8]).
On to `CCOC(=O)C(CCc1ccccc1)NC(C)C(=O)N1CCCC1C(=O)O` (stereo not given), for which the fold change was 0.954 (inactive) in assay [1] (setting [3]) and 0.968 in assay [1] (setting [4]). The cell count was determined as 7520 in assay [1] (setting [5]) and 7880 in assay [1] (setting [6]). Further, the results for the z-score in assay [2] (setting [7]) and in assay [2] (setting [8]) were -0.0746 (inactive) and -0.409, respectively.
In the case of `O=C(C=Cc1ccc(O)c(O)c1)OCCc1ccccc1`, the fold change in assay [1] (setting [3]) was 1.02 (inactive); in assay [1] (setting [4]), 0.387. Further, the results for the cell count in assay [1] (setting [5]) and in assay [1] (setting [6]) were 7430 and 7300, respectively. For the same compound, the figures for the z-score in assay [2] (setting [7]) and in assay [2] (setting [8]) were -0.587 (inactive) and -2.25, respectively.
Consider `CC(C)c1cc(-c2ccc(F)c3ccccc23)nc(N)n1`, for which the fold change was 0.949 (inactive) in assay [1] (setting [3]) and 0.444 in assay [1] (setting [4]). Moreover, the figures for the cell count in assay [1] (setting [5]) and in assay [1] (setting [6]) were 7570 and 7980, respectively. Moreover, the values for the z-score in assay [2] (setting [7]) and in assay [2] (setting [8]) were -0.214 (inactive) and 0.0729, respectively.
With `CC(C)(Cc1ccc2ccccc2c1)NCC(O)COc1cccc(Cl)c1C#N` (stereo not given), the values for the fold change in assay [1] (setting [3]) and in assay [1] (setting [4]) were 0.92 (inactive) and 0.745, respectively. For the same compound, the cell count in assay [1] (setting [5]) was 8560; in assay [1] (setting [6]), 9310. For the same compound, the z-score in assay [2] (setting [7]) is -0.327 (inactive); in assay [2] (setting [8]) it was 0.584.
For the compound `CC#C[C@@]1(O)CC[C@H]2[C@@H]3CCC4=CC(=O)CCC4=C3C(c3ccc(N(C)C)cc3)C[C@@]21C` (stereo not given in full), the fold change in assay [1] (setting [3]) was 0.891 (inactive); in assay [1] (setting [4]), 1.53. Besides, the cell count in assay [1] (setting [5]) amounted to 6640; in assay [1] (setting [6]) it was 7460. The z-score is -0.469 (inactive) in assay [2] (setting [7]) and 0.644 in assay [2] (setting [8]).
Consider `C=C1C(=O)OC2C1CCC(C)=CCC[C@@]1(C)OC21` (stereo not given in full), for which the values for the fold change in assay [1] (setting [3]) and in assay [1] (setting [4]) were 0.965 (inactive) and 0.646, respectively. Further, the cell count in assay [1] (setting [5]) worked out at 8720; in assay [1] (setting [6]) it was 9040. The results for the z-score in assay [2] (setting [7]) and in assay [2] (setting [8]) were 0.936 (inactive) and -0.281, respectively.
For the compound `CN1CC(=O)N2C(c3ccc4c(c3)OCO4)c3[nH]c4ccccc4c3C[C@@H]2C1=O` (stereo not given in full), the fold change was 0.882 (inactive) in assay [1] (setting [3]) and 0.922 in assay [1] (setting [4]). The cell count in assay [1] (setting [5]) came out at 6530; in assay [1] (setting [6]), 7410. The z-score in assay [2] (setting [7]) is -0.417 (inactive); in assay [2] (setting [8]), 0.533.
For `O=C(O)c1ccc(C=C2SC(=S)N(c3cccc(C(F)(F)F)c3)C2=O)cc1`, the fold change in assay [1] (setting [3]) was 0.824 (inactive); in assay [1] (setting [4]), 0.518. Also, the cell count in assay [1] (setting [5]) is 6780; in assay [1] (setting [6]), 8220. In addition, the figures for the z-score in assay [2] (setting [7]) and in assay [2] (setting [8]) were -0.207 (inactive) and -3.49, respectively.
For the compound `Oc1ccc(OC2CCCCO2)cc1` (stereo not given), the fold change in assay [1] (setting [3]) was 0.945 (inactive); in assay [1] (setting [4]), 0.827. Besides, the results for the cell count in assay [1] (setting [5]) and in assay [1] (setting [6]) were 7580 and 8020, respectively. Also, the z-score was -0.229 (inactive) in assay [2] (setting [7]) and -0.263 in assay [2] (setting [8]).
Regarding `CC(C)Oc1ccc(-c2cnc3c(-c4ccnc5ccccc45)cnn3c2)cc1`, the fold change in assay [1] (setting [3]) was 0.806 (inactive); in assay [1] (setting [4]), 0.45. Further, the cell count was found to be 5470 in assay [1] (setting [5]) and 6780 in assay [1] (setting [6]). The z-score in assay [2] (setting [7]) is -0.164 (inactive); in assay [2] (setting [8]), 0.555.
Turning to `CCOC(=O)C(N)Cc1ccc(-c2cc(OC(c3ccc(Cl)cc3-n3ccc(C)n3)C(F)(F)F)nc(N)n2)cc1` (stereo not given), the fold change in assay [1] (setting [3]) is 0.982 (inactive); in assay [1] (setting [4]), 0.783. For the same compound, the cell count was 8120 in assay [1] (setting [5]) and 8260 in assay [1] (setting [6]). In addition, the results for the z-score in assay [2] (setting [7]) and in assay [2] (setting [8]) were 0.073 (inactive) and 0.184, respectively.
Take `O=C(Nc1ncc(SCCN2CCCC2)s1)[C@]1(c2ccc(S(=O)(=O)C3CC3)cc2)CC1C1CCCCC1` (stereo not given in full): the fold change in assay [1] (setting [3]) was 0.954 (inactive); in assay [1] (setting [4]), 1.22. The cell count in assay [1] (setting [5]) came out at 5020; in assay [1] (setting [6]) it was 5260. Moreover, the z-score in assay [2] (setting [7]) was -0.306 (inactive); in assay [2] (setting [8]), -0.0398.
`CC(NC(=O)Cc1cc(F)cc(F)c1)C(=O)NC(C(=O)OC(C)(C)C)c1ccccc1` (stereo not given): the fold change in assay [1] (setting [3]) is 0.856 (inactive); in assay [1] (setting [4]), 0.819. Further, the results for the cell count in assay [1] (setting [5]) and in assay [1] (setting [6]) were 7300 and 8530, respectively. In addition, the z-score in assay [2] (setting [7]) is -0.187 (inactive); in assay [2] (setting [8]), 0.801.
